Among the data in PubChem BioAssay (NCI) are growth values, retold here.

About 83,000 compounds went through this panel and 20% of them were active in at least one assay; those are over-represented in the sample as a whole.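 Assay: single dose, 48 h. Readout: percent growth (0 = no net growth; negative = cell death). Active: <10.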 Unmarked numbers belong to inactive results. Activity calls are given as the source filed them.

The test system of one test is HCT-116 colon. The test can be described thus: NCI-60 one-dose screen, 48 h (100 = growth as untreated, 0 = no growth, -100 = all killed). The note with it: 10 µM.
As to `Nc1nc(Nc2ccc(Cl)cc2)n(Cc2cccc(Br)c2)n1`, the growth was -57.7% (active).
The same measure, in the same setting: the result for `COc1ccc(N(C)c2cc(C#N)nc3ccccc23)cc1N` reads 6.17% (active); that for `CCOc1ccc(Nc2nc3ccccc3nc2Nc2ccc(OCC)cc2)cc1`, 17.8%; that for `NS(=O)(=O)c1ccc(NC(=O)CSc2ccc(-c3ccccc3)nn2)c(Br)c1`, 48.7%.
The same measure, in the same setting: the result for `COc1ccc(OC)c(/C=N/NC(=O)c2ccc3nc(-c4ccc(Cl)cc4)[nH]c3c2)c1` reads 56.9%.
Take `N#Cc1c(NC(=O)c2ccc(C(F)(F)F)cc2)sc2c1CCC(=O)C2`: the growth is -46.3% (active).
Still for that read-out and setting: the result for `COc1ccc(-c2cc(-c3cc(C(=O)c4ccc(Br)cc4)n4ccc(C)cc34)nc(N)c2C#N)cc1` reads 73.8%.
Same read-out and setting: as for `CN1C(=O)N(C)C2SC(N/N=C/c3cccs3)=NC21` (stereo unspecified), the figure is 28.2%; as for `CN1CCN(Cc2ccc(NC(=O)c3cncc(C#Cc4cnc5ccc(N[C@@H]6CCOC6)nn45)c3)cc2C(F)(F)F)CC1`, -63.9% (active).
In the case of `COc1cc(C2CC(c3ccc(C)cc3)=Nc3c(N)nc(N)nc3N2)ccc1Oc1nc(Nc2ccc(F)cc2)nc(N(C)C)n1` (stereo unspecified), the growth was 6.7% (active).
Still for that read-out and setting: as for `CC1=C2C(=C[C@@](C)(CO)[C@@H]2O)/C(=N\N)[C@](C)(O)C12CC2`, the figure is 19.1%; as for `Cc1ccc(NCC(=O)Nn2c(COc3ccccc3)nc3ccccc3c2=O)cc1`, 85.1%; as for `CN1C(=O)/C(=C/c2nccs2)SC1=S`, 85.2%.
Same read-out and setting: the result for `Cc1ccc2nc(-c3ccc(-c4nnc(SCC(=O)Nc5ccc(Cl)cc5)o4)cc3)[nH]c2c1` reads 9.37% (active); that for `O=C1Nc2cc(Cl)ccc2/C1=C/c1cccc(OCc2ccccc2)c1`, 3.32% (active); that for `CCOc1ccc(/C=N/NC(=O)Cn2nc(Cc3ccccc3)c3onc(C)c3c2=O)cc1`, 10.3%.
The same measure, in the same setting: the result for `O=C(CSc1nnc(-c2c[nH]c3ccccc23)n1-c1ccccc1)Nc1ccc(C(=O)/C=C/c2ccc(Cl)cc2)cc1` reads -37.3% (active).
Regarding `Oc1ccc(/C=C2\CCCc3cc4ccc(O)cc4[o+]c32)c(O)c1`, the growth is 15.7%.
On the same count and under the same terms, as for `CCCSc1nc(NC2CC2)c(C#N)c(-c2ccc(OC)cc2)n1`, the figure is 74.1%.
Same read-out and setting: the result for `COc1ccc(/C=C/C(=O)c2ccc(NC(=O)CN3C(=O)NC(C)(c4ccccc4)C3=O)cc2)cc1` (stereo unspecified) reads 12.8%; that for `Brc1ccc(/C=N/Nc2ncnc3sc4c(c23)CCN(Cc2ccccc2)C4)cc1`, 33.3%; that for `CC1(c2ccccc2)NC(=O)N(CC(=O)Nc2ccc(C(=O)/C=C/C=C/c3ccccc3)cc2)C1=O` (stereo unspecified), 27.1%.
On the same count and under the same terms, the result for `O=C(c1ccc(Cl)cc1)C1[C@H](c2ccccc2Br)[C@@H](c2ccccc2)NC12C(=O)Nc1ccc(Cl)cc12` (stereo partly specified) reads 7.63% (active); that for `COc1ccc2nc(Cl)c(-c3cc(-c4ccccc4)nc(=S)[nH]3)cc2c1`, 66.4%.
Consider `CC(=O)Oc1ccccc1C(=O)Oc1ccc(C(=O)/C=C/c2ccncc2)cc1`, for which the growth is -28.5% (active).
Same read-out and setting: as for `c1ccc(C(=C(c2ccc(OCCN3CCCCC3)cc2)c2ccc(OCCN3CCCCC3)cc2)C2CCCC2)cc1`, the figure is -62.8% (active); as for `CCCCSc1nc(Nc2ccc(/C(C)=N/NC(N)=S)cc2)c(C#N)c(-c2ccc(OC)cc2)n1`, 38.2%; as for `COc1ccc(C(=O)Nc2ccc(-c3ccc4c(c3)NC(=O)/C4=C\c3ccc[nH]3)cc2)cc1`, 36.4%.
Take `COc1cccc(/C=C2\N=C(C)N(CCc3ccc(S(N)(=O)=O)cc3)C2=O)c1`: the growth was 97.8%.
Consider `COc1ccc(-c2nc(-c3ccccc3)c(-c3ccccc3)n2-c2ccc(S(=O)(=O)Nc3ncccn3)cc2)cc1OC`, for which the growth was 67.4%.
On the same count and under the same terms, as for `Cc1ccc(F)cc1N/C=c1\s/c(=C(\C#N)C(=O)Nc2ccccc2)n(-c2ccccc2)c1=O`, the figure is 42%; as for `CC1(c2ccccc2)NC(=O)N(CC(=O)Nc2ccc(C(=O)/C=C/c3ccccc3)cc2)C1=O` (stereo unspecified), -65% (active); as for `COc1ccc(N2N=C(c3ccc4c(c3)OCCO4)CC2c2cccc(NC(=O)CCCNS(=O)(=O)c3ccc(F)cc3)c2)cc1` (stereo unspecified), 73.3%.
Still for that read-out and setting: as for `Cc1ccc(S(=O)(=O)c2nc(-c3ccccc3)oc2S(=O)(=O)CC(=O)N2CCCC2)cc1`, the figure is 0.73% (active); as for `Cn1cc(/C=N/Nc2cccc(Cl)n2)c2ccccc21`, 33.3%.
Still for that read-out and setting: as for `CN(C)c1ccc(/C=C/C(=O)c2ccc(NC(=O)CN3C(=O)NC(C)(c4ccccc4)C3=O)cc2)cc1` (stereo unspecified), the figure is 26.4%; as for `O=C1N/C(=N\c2nccs2)S/C1=C\c1cccs1`, 15.5%; as for `O=C(c1ccc(O)cc1)C1[C@H](c2ccccc2Br)[C@@H](c2ccccc2)NC12C(=O)Nc1ccc(Cl)cc12` (stereo partly specified), 18.4%.

In the next test the test system is HCC-2998 colon. The description is as above. The note with it: 10 µM.
Regarding `Nc1nc(Nc2ccc(Cl)cc2)n(Cc2cccc(Br)c2)n1`, the growth was -71.6% (active).
With `COc1ccc(N(C)c2cc(C#N)nc3ccccc23)cc1N`, the growth was 7.99% (active).
On the same count and under the same terms, the result for `CCOc1ccc(Nc2nc3ccccc3nc2Nc2ccc(OCC)cc2)cc1` reads 90.2%.
On the same count and under the same terms, as for `NS(=O)(=O)c1ccc(NC(=O)CSc2ccc(-c3ccccc3)nn2)c(Br)c1`, the figure is 77.9%.
Still for that read-out and setting: as for `COc1ccc(OC)c(/C=N/NC(=O)c2ccc3nc(-c4ccc(Cl)cc4)[nH]c3c2)c1`, the figure is 85.4%.
In the case of `N#Cc1c(NC(=O)c2ccc(C(F)(F)F)cc2)sc2c1CCC(=O)C2`, the growth is -96.7% (active).
For the molecule `COc1ccc(-c2cc(-c3cc(C(=O)c4ccc(Br)cc4)n4ccc(C)cc34)nc(N)c2C#N)cc1`, the growth is 103%.
On the same count and under the same terms, the result for `CN1C(=O)N(C)C2SC(N/N=C/c3cccs3)=NC21` (stereo unspecified) reads 54.2%; that for `CN1CCN(Cc2ccc(NC(=O)c3cncc(C#Cc4cnc5ccc(N[C@@H]6CCOC6)nn45)c3)cc2C(F)(F)F)CC1`, -99.7% (active); that for `COc1cc(C2CC(c3ccc(C)cc3)=Nc3c(N)nc(N)nc3N2)ccc1Oc1nc(Nc2ccc(F)cc2)nc(N(C)C)n1` (stereo unspecified), 29.9%.
In the case of `CC1=C2C(=C[C@@](C)(CO)[C@@H]2O)/C(=N\N)[C@](C)(O)C12CC2`, the growth is -76.6% (active).
The same measure, in the same setting: as for `Cc1ccc(NCC(=O)Nn2c(COc3ccccc3)nc3ccccc3c2=O)cc1`, the figure is 95.7%.
In the case of `CN1C(=O)/C(=C/c2nccs2)SC1=S`, the growth is 113%.
The same measure, in the same setting: the result for `Cc1ccc2nc(-c3ccc(-c4nnc(SCC(=O)Nc5ccc(Cl)cc5)o4)cc3)[nH]c2c1` reads 67.5%; that for `O=C1Nc2cc(Cl)ccc2/C1=C/c1cccc(OCc2ccccc2)c1`, -39% (active); that for `CCOc1ccc(/C=N/NC(=O)Cn2nc(Cc3ccccc3)c3onc(C)c3c2=O)cc1`, 60.6%.
On the same count and under the same terms, the result for `O=C(CSc1nnc(-c2c[nH]c3ccccc23)n1-c1ccccc1)Nc1ccc(C(=O)/C=C/c2ccc(Cl)cc2)cc1` reads 78%; that for `Oc1ccc(/C=C2\CCCc3cc4ccc(O)cc4[o+]c32)c(O)c1`, 31%; that for `CCCSc1nc(NC2CC2)c(C#N)c(-c2ccc(OC)cc2)n1`, 115%.
The same measure, in the same setting: as for `COc1ccc(/C=C/C(=O)c2ccc(NC(=O)CN3C(=O)NC(C)(c4ccccc4)C3=O)cc2)cc1` (stereo unspecified), the figure is 102%; as for `Brc1ccc(/C=N/Nc2ncnc3sc4c(c23)CCN(Cc2ccccc2)C4)cc1`, 91.4%.
For `CC1(c2ccccc2)NC(=O)N(CC(=O)Nc2ccc(C(=O)/C=C/C=C/c3ccccc3)cc2)C1=O` (stereo unspecified), the growth was 87.2%.
Still for that read-out and setting: the result for `O=C(c1ccc(Cl)cc1)C1[C@H](c2ccccc2Br)[C@@H](c2ccccc2)NC12C(=O)Nc1ccc(Cl)cc12` (stereo partly specified) reads -0.337% (active); that for `COc1ccc2nc(Cl)c(-c3cc(-c4ccccc4)nc(=S)[nH]3)cc2c1`, 97.3%.
Still for that read-out and setting: as for `CC(=O)Oc1ccccc1C(=O)Oc1ccc(C(=O)/C=C/c2ccncc2)cc1`, the figure is -14% (active); as for `c1ccc(C(=C(c2ccc(OCCN3CCCCC3)cc2)c2ccc(OCCN3CCCCC3)cc2)C2CCCC2)cc1`, -99.5% (active).
Consider `CCCCSc1nc(Nc2ccc(/C(C)=N/NC(N)=S)cc2)c(C#N)c(-c2ccc(OC)cc2)n1`, for which the growth was 94.5%.
Still for that read-out and setting: the result for `COc1ccc(C(=O)Nc2ccc(-c3ccc4c(c3)NC(=O)/C4=C\c3ccc[nH]3)cc2)cc1` reads 31.3%.
On the same count and under the same terms, the result for `COc1cccc(/C=C2\N=C(C)N(CCc3ccc(S(N)(=O)=O)cc3)C2=O)c1` reads 117%; that for `COc1ccc(-c2nc(-c3ccccc3)c(-c3ccccc3)n2-c2ccc(S(=O)(=O)Nc3ncccn3)cc2)cc1OC`, 82.8%; that for `Cc1ccc(F)cc1N/C=c1\s/c(=C(\C#N)C(=O)Nc2ccccc2)n(-c2ccccc2)c1=O`, 92.1%.
Still for that read-out and setting: as for `CC1(c2ccccc2)NC(=O)N(CC(=O)Nc2ccc(C(=O)/C=C/c3ccccc3)cc2)C1=O` (stereo unspecified), the figure is -15.6% (active); as for `COc1ccc(N2N=C(c3ccc4c(c3)OCCO4)CC2c2cccc(NC(=O)CCCNS(=O)(=O)c3ccc(F)cc3)c2)cc1` (stereo unspecified), 77.1%.
In the case of `Cc1ccc(S(=O)(=O)c2nc(-c3ccccc3)oc2S(=O)(=O)CC(=O)N2CCCC2)cc1`, the growth was -91.1% (active).
Same read-out and setting: the result for `Cn1cc(/C=N/Nc2cccc(Cl)n2)c2ccccc21` reads 48.5%.
On the same count and under the same terms, the result for `CN(C)c1ccc(/C=C/C(=O)c2ccc(NC(=O)CN3C(=O)NC(C)(c4ccccc4)C3=O)cc2)cc1` (stereo unspecified) reads 38.5%; that for `O=C1N/C(=N\c2nccs2)S/C1=C\c1cccs1`, 40.8%.
Same read-out and setting: the result for `O=C(c1ccc(O)cc1)C1[C@H](c2ccccc2Br)[C@@H](c2ccccc2)NC12C(=O)Nc1ccc(Cl)cc12` (stereo partly specified) reads -73.2% (active).
